From PubChem BioAssay
Several values for one entry are separate records, joined by “and”; a condition that tells them apart may be missing. Identical values can stand only once. For some of these results: Results with a measured potency or affinity are listed apart. Activity calls are given as the source filed them. Rule as the data show it, unless noted: active = parasite load remaining mostly below about 12% (no sharp cut-off); inactive = mostly above about 10%.

Assays:
[1] = blockers of polyQ-driven CASP3 activation – cell-based (AID 1583); settings: polyglutamine-induced caspase-3 activation, cell assay; stronger effect = higher value;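 tested at 10 µM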
[2] = yeast 75Q aggregation reduction – 75Q-TubU reporter (AID 1593); settings: Yeast 75Q polyglutamine aggregation reporter
[3] = restoration of touch response, mutant HTT neurons – whole organism, C. elegans mechanosensory neurons, N-terminal huntingtin (AID 1599); settings: C. elegans polyQ-huntingtin mechanosensory neurons, stronger effect = higher value
[4] = blockers of cytochrome c efflux from mitochondria – biochemical, purified mitochondria (AID 1603); settings: stronger effect = lower value;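 also: mouse liver mitochondria challenged with calcium chloride; signal normalized to the plate average as 100%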
[5] = polyglutamine aggregate formation blockers (AID 1604); settings: polyglutamine-induced protein aggregation inhibition assay; stronger effect = higher value; tested at 2.5 µM
[6] = glutamate transport activators, MN-1 cells, MN-1 cell line (AID 1612); settings: MN-1 motor neuron cells, stronger effect = higher value;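 also: tested at 1 µM final; 0% = mean of DMSO vehicle wells on each plate; positive means more glutamate uptake than control and negative means less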
[7] = GFP-Q80 aggregate reduction, neuronal-like cells, cell-based, NGF-treated PC12, GFPQ80 (AID 1614); settings: PC12 NGF-treated GFP-polyQ80 inclusion reduction;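 also: lower means fewer inclusions and 0 means no inclusions at all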
[8] = 75Q-TubH aggregate inhibition, S. cerevisiae, yeast (AID 1616); settings: S. cerevisiae 75Q-TubH polyglutamine aggregation suppression; stronger effect = higher value
[9] = compounds altering circadian rhythm period length – cell-based, LOPAC library, luminescence reporter (AID 2774; call rule not given here;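 also: values are relative to mean of DMSO wells on each plate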); settings: circadian reporter cells, at 7 µM, actives lie on both sides
[10] = P. berghei load reduction in hepatocytes – cell-based, HepG2, luciferase luminescence, HepG2 viability, primary screen (AID 624349);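 also: 100% = mean of DMSO negative control wells on the same plate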; settings: P. berghei liver stage in HepG2, luciferase luminescence, concentration not given here; parasite load remaining: stronger effect = lower value; viability: measured here: HepG2 viability without parasites
[11] = system: Hepatitis C virus NS3 helicase; test: blockers of NS3h binding to ssDNA – biochemical, fluorescence polarization, LOPAC1280 library, primary screen (AID 687035; in the data active = inhibition above about 37%); settings: Purified HCV NS3 helicase, Cy5-dT15 ssDNA binding fluorescence polarization; stronger effect = higher value; concentration not given here
[12] = compounds altering Cy5-DNA-NS3h complex signal – biochemical, LOPAC1280, artefact control for HCV NS3 helicase inhibitor project (AID 687037; call rule not given here); settings: Cy5-DNA-NS3h complex fluorescence interference counterscreen
[13] = biological target: 6-phosphogluconate dehydrogenase, decarboxylating (Homo sapiens) (UniProt P52209); test: inhibition of human phosphogluconate dehydrogenase – biochemical, recombinant enzyme, NADPH absorbance, primary screen (AID 1159550;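 active = at least 20% inhibition of 6-phosphogluconate dehydrogenase activity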); settings: recombinant 6PGD, NADPH absorbance 341 nm; at 10 µM; stronger effect = higher value
6-phosphogluconate dehydrogenase, decarboxylating (Homo sapiens), sequence (P52209 whole entry, looked up): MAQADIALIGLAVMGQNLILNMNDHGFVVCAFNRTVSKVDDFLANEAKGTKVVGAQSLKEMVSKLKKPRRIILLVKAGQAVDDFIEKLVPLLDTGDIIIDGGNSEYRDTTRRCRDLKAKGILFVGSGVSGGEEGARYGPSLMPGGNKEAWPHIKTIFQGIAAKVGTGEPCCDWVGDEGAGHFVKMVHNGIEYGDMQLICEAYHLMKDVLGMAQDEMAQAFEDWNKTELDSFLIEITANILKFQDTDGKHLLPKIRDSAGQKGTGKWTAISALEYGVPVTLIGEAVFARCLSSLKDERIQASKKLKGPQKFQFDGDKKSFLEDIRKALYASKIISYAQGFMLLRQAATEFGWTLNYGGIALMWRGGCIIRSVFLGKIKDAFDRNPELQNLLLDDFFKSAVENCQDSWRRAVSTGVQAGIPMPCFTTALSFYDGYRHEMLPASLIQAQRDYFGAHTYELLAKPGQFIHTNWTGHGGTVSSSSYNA

[14] = EMT-state selective cytotoxicity in co-culture – imaging, PC-3E GFP, TEM4-18 mCherry, primary screen (AID 1345086;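 active = compounds killing one labelled cell type while sparing the other, by normalised counts and ratio limits, not self-fluorescent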;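 as to all read-outs here: cells exposed to compound for 72 h before imaging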;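 as to red/green cell ratio (normalised): normalised mesenchymal count divided by normalised epithelial count so high means epithelial killing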); settings: PC-3E GFP / TEM4-18 mCherry co-culture, imaging cell counts, at 1 µM; for red/green cell ratio (normalised): actives lie on both sides, counts scaled to control wells, 1 = unselective
[15] = chitosan synthesis blockers in C. neoformans – flow cytometry, Cibacron Brilliant Red staining (AID 1347148; call rule not given here;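 also: compound exposure lasted three days at 37 degrees C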); settings: Cryptococcus neoformans chitosan, stronger effect = lower value; at 10 µM unless noted
[16] = blockers of cellular phospholipid synthesis – cell-based, LOPAC library, screen 4, primary screen (AID 1347384; call rule not given here); settings: animal cells, phospholipid biosynthesis inhibition screen; at 10 µM
[17] = MELAS cybrid and Rieske KO viability enhancers – cell-based, MELAS cybrids, Rieske KO mouse fibroblasts, CellTiter-Glo, primary screen (AID 1508586;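 active = mean z-score across replicates of 1.96 or higher in either the MELAS or the Rieske mutant cell line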;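 also: z relative to plate mean and SD of compound and empty wells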); settings: low glucose
[18] = biological target: Mitogen-activated protein kinase 7 (Homo sapiens) (UniProt Q13164); test: Gal4-ERK5 driven luciferase induction – cell-based, HTS, primary screen (AID 1508626;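 active = luciferase signal above three times the same-plate solvent-only control wells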;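 also: luciferase driven by Gal4-ERK5 fusion binding five Gal4 sites before minimal TATA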); settings: HeLa Gal4-ERK5 transactivation, 18 h, at 5 µM, stronger effect = higher value
Mitogen-activated protein kinase 7 (Homo sapiens), sequence (Q13164 whole entry, looked up, the tested form may be a part): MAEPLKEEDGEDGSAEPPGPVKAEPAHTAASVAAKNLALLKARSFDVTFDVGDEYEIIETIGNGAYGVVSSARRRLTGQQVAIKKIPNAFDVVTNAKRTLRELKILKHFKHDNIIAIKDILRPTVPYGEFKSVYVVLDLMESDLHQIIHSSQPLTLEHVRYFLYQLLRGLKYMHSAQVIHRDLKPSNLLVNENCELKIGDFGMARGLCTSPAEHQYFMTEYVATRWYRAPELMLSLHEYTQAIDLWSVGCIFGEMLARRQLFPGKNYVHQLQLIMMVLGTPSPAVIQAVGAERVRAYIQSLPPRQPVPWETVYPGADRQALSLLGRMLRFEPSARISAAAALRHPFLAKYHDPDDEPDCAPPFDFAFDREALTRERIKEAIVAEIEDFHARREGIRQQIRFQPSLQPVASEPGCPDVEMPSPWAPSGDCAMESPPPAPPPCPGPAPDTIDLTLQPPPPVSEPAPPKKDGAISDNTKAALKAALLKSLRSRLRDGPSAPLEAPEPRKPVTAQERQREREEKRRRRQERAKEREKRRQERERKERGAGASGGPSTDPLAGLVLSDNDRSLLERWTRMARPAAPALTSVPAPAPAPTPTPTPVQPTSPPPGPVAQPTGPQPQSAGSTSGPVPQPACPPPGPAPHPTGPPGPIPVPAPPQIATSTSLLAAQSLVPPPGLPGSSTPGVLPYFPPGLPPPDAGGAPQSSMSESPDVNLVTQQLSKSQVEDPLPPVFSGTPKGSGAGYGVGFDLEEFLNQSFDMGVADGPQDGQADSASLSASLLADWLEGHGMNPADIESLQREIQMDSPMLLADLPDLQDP

[19] = galactose survival enhancers in mitochondrial complex I cybrids – cell-based, galactose medium, ATP luminescence, primary screen (AID 1645843;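 active = z-score of at least 1.8 in each of two replicates, scored against plate mean and spread of sample wells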;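 also: positive z means more ATP and so rescue of galactose-driven cybrid death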); settings: complex I mutant cybrid cells, 72 h, stronger effect = higher value
[20] = biological target: NAD(+) hydrolase SARM1 (Homo sapiens) (UniProt Q6SZW1); test: blocking NAD cleavage by SARM1 SAM-TIR – cell lysate, NAD-Glo luminescence (AID 1508614;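 active = compound whose remaining NAD level is above about 45 nM, limit read from the data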;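 also: higher remaining NAD means stronger inhibition of SARM1 NADase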); settings: SAM-TIR HEK293T lysate NADase, at 1 µM, stronger effect = higher value
NAD(+) hydrolase SARM1 (Homo sapiens), sequence (Q6SZW1 whole entry, looked up): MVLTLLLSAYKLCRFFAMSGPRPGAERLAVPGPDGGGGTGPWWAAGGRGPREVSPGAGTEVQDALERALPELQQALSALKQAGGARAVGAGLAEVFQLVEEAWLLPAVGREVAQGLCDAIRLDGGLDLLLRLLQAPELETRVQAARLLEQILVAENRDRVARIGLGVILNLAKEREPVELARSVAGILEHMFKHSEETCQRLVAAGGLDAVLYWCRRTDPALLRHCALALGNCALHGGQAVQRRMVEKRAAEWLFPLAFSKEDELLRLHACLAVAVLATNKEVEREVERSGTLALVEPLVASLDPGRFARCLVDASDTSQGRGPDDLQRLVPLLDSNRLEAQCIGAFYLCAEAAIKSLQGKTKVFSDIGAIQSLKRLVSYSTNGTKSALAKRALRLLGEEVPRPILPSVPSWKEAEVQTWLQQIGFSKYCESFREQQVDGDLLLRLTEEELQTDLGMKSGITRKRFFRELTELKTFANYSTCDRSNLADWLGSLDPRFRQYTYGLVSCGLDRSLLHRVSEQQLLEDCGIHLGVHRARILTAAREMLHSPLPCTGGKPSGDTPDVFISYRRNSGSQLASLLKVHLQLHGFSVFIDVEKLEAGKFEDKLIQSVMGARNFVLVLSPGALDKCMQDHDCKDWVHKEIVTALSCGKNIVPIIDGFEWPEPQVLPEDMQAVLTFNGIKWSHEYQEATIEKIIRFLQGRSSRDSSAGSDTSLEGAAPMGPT

[21] = viability loss with induced miR-34 in A549 – imaging, A549 dox-inducible miR-34, nuclei and caspase counts, primary screen (AID 1347080;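 active = compounds whose cell count with miR-34 switched on is under 0.7 times the count with it off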); settings: A549 miR-34 inducible, Hoechst nuclei count, 48 h
[22] = measured here: epithelial PC-3E GFP cell survival
[23] = measured here: mesenchymal TEM4-18 mCherry cell survival
[24] = stronger effect = lower value, cell number ratio, induced over uninduced
[25] = measured here: relative caspase fold change +Dox/-Dox
[26] = measured here: total cells with miR-34 induction, stronger effect = lower value
[27] = measured here: total cells without miR-34 induction

## CC(C)Cn1c(=O)n(C)c(=O)c2[nH]cnc21
[1]
  inhibition: 10.7%
[2]
  score: 1.18
[3]
  rescue above control: -7.15
[4]
  cytochrome c release ratio: 0.66
[5]
  inhibition of aggregation: 80.3%
[6]
  glutamate uptake change: 11.7%
[7]
  inclusion score: 2
[8]
  aggregation suppression score: 1.34
[9]
  period change: 0.065 h (inactive)
[10]
  parasite load remaining: 31.6% (inactive)
  viability: 71.5%
[11]
  inhibition: -1% (inactive)
[12]
  fluorescence ratio (interference): 0.9 (inactive)
[13]
  inhibition: -0.657% (inactive) and 4.73% (inactive)
[14]
  red/green cell ratio (normalised): 0.79 (inactive) and 0.82 (inactive)
[14]; [22]
  normalised cell number: 1.26 and 1.32
[14]; [23]
  normalised cell number: 1 and 1.09
[15]
  fold fluorescence: 4.08 [at 225 µM] (inactive)
[16]
  outcome: inactive
[17]; MELAS cybrid survival, CellTiter-Glo 48 h, stronger effect = higher value
  z-score: -0.413 (inactive) and 0.263 (inactive)
[17]; Rieske KO mouse fibroblast survival, CellTiter-Glo 72 h
  z-score: 0.307 and 0.838
[18]
  luciferase signal: 504 AU (active)
[19]
  z-score: 0.71 (inactive) and -0.29 (inactive) and 0.67 (inactive)

## CC(=O)Nc1ccc(OC(=O)c2ccccc2O)cc1
[1]
  inhibition: -0.86%
[2]
  score: 0.55
[3]
  rescue above control: 4.5
[4]
  cytochrome c release ratio: 1.29
[5]
  inhibition of aggregation: 92.3%
[6]
  glutamate uptake change: 0.86%
[7]
  inclusion score: 2
[8]
  aggregation suppression score: 0.54
[10]
  parasite load remaining: 50.3% (inactive)
  viability: 71.4%
[13]
  inhibition: -12.6% (inactive)
[14]
  red/green cell ratio (normalised): 0.93 (inactive)
[14]; [22]
  normalised cell number: 1.16
[14]; [23]
  normalised cell number: 1.08
[20]
  remaining NAD: 10 nM (inactive)
[18]
  luciferase signal: 40 AU (inactive)

## CCCCCCCCCCCCCCCC(=O)OC/C=C(C)/C=C/C=C(C)/C=C/C1=C(C)CCCC1(C)C
[1]
  inhibition: -19.1%
[2]
  score: 1.38
[3]
  rescue above control: 3.93
[4]
  cytochrome c release ratio: 1.03
[5]
  inhibition of aggregation: 46%
[6]
  glutamate uptake change: 4.94%
[7]
  inclusion score: 2
[8]
  aggregation suppression score: 0.6
[10]
  parasite load remaining: 174% (inactive) and 50.5% (inactive)
  viability: 86.2% and 95%
[13]
  inhibition: 1.58% (inactive)
[14]
  red/green cell ratio (normalised): 1.41 (inactive)
[14]; [22]
  normalised cell number: 0.95
[14]; [23]
  normalised cell number: 1.34
[21]; [24]
  fold change: 0.809 (inactive)
[21]; [25]
  fold change: 0.861
[21]; [26]
  cell count: 9920
[21]; [27]
  cell count: 12300
[20]
  remaining NAD: 10 nM (inactive)
[18]
  luciferase signal: 624 AU (active)

## CCCCCCCCCc1ccc(OCCOCCOCCOCCOCCOCCOCCOCCOCCO)cc1
[10]
  parasite load remaining: -0.79% (active)
  viability: 85%
[13]
  inhibition: -15.2% (inactive)
[14]
  red/green cell ratio (normalised): 1.03 (inactive)
[14]; [22]
  normalised cell number: 1.14
[14]; [23]
  normalised cell number: 1.18
[21]; [24]
  fold change: 0.78 (inactive)
[21]; [25]
  fold change: 2.5
[21]; [26]
  cell count: 2440
[21]; [27]
  cell count: 3120
[20]
  remaining NAD: 10 nM (inactive)
[18]
  luciferase signal: 40 AU (inactive)

## COc1ccc2cc([C@H](C)CO)ccc2c1
[10]
  parasite load remaining: 184% (inactive) and 65% (inactive)
  viability: 85.1% and 144%
[13]
  inhibition: 2.43% (inactive)
[14]
  red/green cell ratio (normalised): 1.04 (inactive)
[14]; [22]
  normalised cell number: 1.15
[14]; [23]
  normalised cell number: 1.2
[21]; [24]
  fold change: 0.861 (inactive)
[21]; [25]
  fold change: 3.55
[21]; [26]
  cell count: 11000
[21]; [27]
  cell count: 12800
[20]
  remaining NAD: 10 nM (inactive)
[18]
  luciferase signal: 32 AU (inactive)

## C=Cc1c(C)/c2[n-]/c1=C\c1[n-]c(c(CC)c1C)/C=c1\[n-]c3c(c1C)C(=O)C(C(=O)[O-])C=3c1[n-]c(c(C)c1CCC(=O)[O-])\C=2.[Cu].[Na+].[Na+] (stereo not given)
[10]
  parasite load remaining: 101% (inactive) and 38.1% (inactive)
  viability: 71.3% and 170%
[13]
  inhibition: 37.8% (active)
[14]
  red/green cell ratio (normalised): 0.85 (inactive)
[14]; [22]
  normalised cell number: 1.03
[14]; [23]
  normalised cell number: 0.87
[21]; [24]
  fold change: 0.937 (inactive)
[21]; [25]
  fold change: 2.82
[21]; [26]
  cell count: 11500
[21]; [27]
  cell count: 12300

## C1CNCCN1
[1]
  inhibition: 15.3%
[2]
  score: 1.95
[3]
  rescue above control: -1.97
[4]
  cytochrome c release ratio: 1.16
[5]
  inhibition of aggregation: 15.4%
[6]
  glutamate uptake change: -12.2%
[7]
  inclusion score: 2
[8]
  aggregation suppression score: 1.67
[10]
  parasite load remaining: 96.9% (inactive) and 59.4% (inactive)
  viability: 74.5% and 108%
[13]
  inhibition: 7.35% (inactive)
[14]
  red/green cell ratio (normalised): 1.22 (inactive)
[14]; [22]
  normalised cell number: 0.8
[14]; [23]
  normalised cell number: 0.98
[21]; [24]
  fold change: 0.887 (inactive)
[21]; [25]
  fold change: 2.06
[21]; [26]
  cell count: 11000
[21]; [27]
  cell count: 12400
[20]
  remaining NAD: 10 nM (inactive)
[18]
  luciferase signal: 560 AU (inactive)

## CC1(C)S[C@@H]2C(N3C(=O)[C@@H](c4ccccc4)NC3(C)C)C(=O)N2[C@H]1C(=O)O (stereo not given in full)
[1]
  inhibition: 4.02%
[2]
  score: 1.26
[3]
  rescue above control: -1.6
[4]
  cytochrome c release ratio: 0.9
[5]
  inhibition of aggregation: 49.2%
[6]
  glutamate uptake change: 4.63%
[7]
  inclusion score: 2
[8]
  aggregation suppression score: 1.31
[10]
  parasite load remaining: 110% (inactive) and 71.1% (inactive)
  viability: 76.4% and 94.5%
[13]
  inhibition: -0.481% (inactive)
[14]
  red/green cell ratio (normalised): 1.14 (inactive)
[14]; [22]
  normalised cell number: 0.94
[14]; [23]
  normalised cell number: 1.08
[21]; [24]
  fold change: 0.886 (inactive)
[21]; [25]
  fold change: 0.799
[21]; [26]
  cell count: 11200
[21]; [27]
  cell count: 12600

## COc1ccc2c(c1OC)C(=O)O[C@H]2[C@H]1c2c(cc3c(c2OC)OCO3)CCN1C
[10]
  parasite load remaining: 93.3% (inactive) and 73.1% (inactive)
  viability: 64.7% and 94.8%
[13]
  inhibition: 4.17% (inactive)
[14]
  red/green cell ratio (normalised): 1.15 (inactive)
[14]; [22]
  normalised cell number: 1.08
[14]; [23]
  normalised cell number: 1.24
[21]; [24]
  fold change: 0.877 (inactive)
[21]; [25]
  fold change: 1.33
[21]; [26]
  cell count: 8940
[21]; [27]
  cell count: 10200

## O=C(O)CN(CCN(CC(=O)O)CC(=O)O)CC(=O)O
[1]
  inhibition: 13.2%
[2]
  score: 1.69
[3]
  rescue above control: -6.51
[4]
  cytochrome c release ratio: 0.54
[5]
  inhibition of aggregation: 72.4%
[6]
  glutamate uptake change: -23.4%
[7]
  inclusion score: 1.5
[8]
  aggregation suppression score: 1.43
[10]
  parasite load remaining: 74.6% (inactive) and 69.8% (inactive)
  viability: 73.4% and 97.7%
[13]
  inhibition: 8.13% (inactive)
[14]
  red/green cell ratio (normalised): 1.05 (inactive) and 0.92 (inactive)
[14]; [22]
  normalised cell number: 1.05 and 1.23
[14]; [23]
  normalised cell number: 1.11 and 1.13
[21]; [24]
  fold change: 0.899 (inactive)
[21]; [25]
  fold change: 3.42
[21]; [26]
  cell count: 11600
[21]; [27]
  cell count: 12900
[20]
  remaining NAD: 10 nM (inactive)
